697 NFkB inh = inhibitors of PMA/ionomycin-induced NF-kB reporter, 697 cells, primary screen, B-cell NF-kB inhibitor project, cell-based, luminescence, uHTS. 697 B-cell NF-kB luciferase reporter, 16 h. inhibition, % at 4 µM. 330,000 tested, 0.33% active. AID 435022, 2010; in the data active = inhibition above about 35%
Shn3 inh set2 = reduction of Shn3 3'UTR firefly luciferase signal, primary screen, Schnurri-3 inhibitor project, cell-based, Clone20 osteoblasts, set 2. inhibition, % at 12.5 µM. Clone20 osteoblast Shn3 3'UTR firefly luciferase, 24 h. 360,000 tested, 0.52% active;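 active = mean inhibition of at least 75% with every replicate also reaching 75%; inconclusive = mean inhibition at least 75% but some replicate below; inactive = mean inhibition below 75%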;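 note: 0% = median of neutral control wells and 100% = pilot-screen positive control compound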
TRPM1 prom inh = inhibitors of MITF-dependent TRPM1 promoter reporter, primary screen, cell-based, SK-MEL-5, single point, luciferase; SK-MEL-5 TRPM1 promoter luciferase, 24 h; inhibition, % at 12.5 µM; 330,000 tested, 0.83% active; AID 488899, 2010;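 active = mean inhibition across replicates of 60% or more, whatever share of single replicates reaches that level; inconclusive = some that reach 60%, reason not given; inactive = mean inhibition across replicates below 60%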
EBV LMP1 NFkB = EBV LMP1-driven NF-kappaB luciferase reporter inhibitors, primary screen, cell-based, luminescence, single point; LMP1-induced NF-kappaB luciferase reporter cells; inhibition, % at 12.5 µM; 350,000 tested, 0.69% active; in the data active = inhibition above about 41%; inconclusive = no clear call, values can overlap the other calls;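 note: 0% = neutral control wells and 100% = reference inhibitor control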
Jurkat NFkB inh = inhibitors of induced NF-kB luciferase reporter, primary screen, TCR NF-kB activation inhibitor project, cell-based, luminescence, uHTS | Jurkat, PMA/ionomycin-induced NF-kB luciferase reporter | inhibition, % at 4 µM | 330,000 tested, 0.53% active; in the data active = inhibition above about 50%
Gli-Sufu antag = Gli-Sufu pathway antagonists, primary screen, luciferase luminescence, Sufu-KO-LIGHT cells, uHTS | Sufu-KO-LIGHT fibroblasts, Gli luciferase reporter luminescence | inhibition, % at 5 µM | 340,000 tested, 0.74% active | AID 588413, 2011;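 active = inhibition above about 55%, limit read from the data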;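 note: 0% = DMSO-treated cells and 100% = wells with medium but no cells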
Gli-Sufu confirm = Gli-SUFU pathway antagonists, confirmation, single concentration, luciferase luminescence, Sufu-KO-LIGHT cells; 2,500 tested, 40% active; AID 602428, 2012; inhibition, % at 5 µM; Gli luciferase reporter; shares compounds with Gli-Sufu antag;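 active = mean inhibition at 5 µM reaching about 45%, limit read from the data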;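 note: plate controls were DMSO-treated cells for no effect and wells lacking cells for full effect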
SufuKO cytotox = cytotoxicity in Sufu-KO-LIGHT cells, confirmation, cytotoxicity control for Gli-SUFU antagonist project, cell-based, ATP luminescence, single concentration. shares compounds with Gli-Sufu antag. cytotoxicity, % at 5 µM. 2,500 tested, 32% active;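 active = mean cytotoxicity at 5 µM above about 25%, limit read from the data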;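 note: cells exposed to compound overnight for roughly 16 to 18 hours; plate controls were DMSO wells with cells for no effect and medium without cells for full effect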
Wnt3a counter = Wnt3a reporter signal inhibition, confirmation, counter-screen for Gli-SUFU antagonist project, Wnt-LIGHT cells, luminescence, single concentration | shares compounds with Gli-Sufu antag | Wnt3a-driven luciferase reporter | inhibition, % at 6.25 µM | 2,500 tested, 20% active | AID 651995, 2013;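 active = mean inhibition above about 25%, limit read from the data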
* marks the source's active call; other numbers are inactive results; ? = inconclusive; · = no result shown; ! = a repeat was not active. An excerpt weighted towards active compounds, which were near 2.3% of everything screened.

SMILES	697 NFkB inh	Shn3 inh set2	TRPM1 prom inh	EBV LMP1 NFkB	Jurkat NFkB inh	Gli-Sufu antag	Gli-Sufu confirm	SufuKO cytotox	Wnt3a counter
Cc1onc(-c2ccccc2Cl)c1C(=O)N1CCCCCC1	3	4	-3	-2	8	59*	24	4	4
COC(=O)[C@H](CC(C)C)NC(=O)Cn1cnc(C(=O)Nc2ccc(C)c(C)c2)n1	-16	-27	-37	-6	·	-2	·	·	·
COc1ccc(NC(=O)CSc2nc3sc(C)cc3c(=O)n2C)c(OC)c1	-27	55	19	2	10	30	·	·	·
CCCCOC(=O)C1=C(C)NC(=O)NC1c1ccc(N(C)C)cc1 (stereo not drawn)	0	14	-4	7	2	4	·	·	·
COC(=O)c1ccc(OCc2cc(=O)n3ccsc3n2)cc1	-33	-9	11	3	-36	80*	18	9	2
COc1ccc(-c2nc(-c3ccccc3)nc(N3CCN(C)CC3)c2C#N)cc1	16	-9	-1	3	13	5	·	·	·
Cc1cc([N+](=O)[O-])ccc1NC(=O)CSc1nncn1-c1ccccn1	-4	-2	-6	-12	-1	-11	·	·	·
CCC(=O)c1ccc(OCC(O)Cn2c(C)nc3ccccc32)cc1 (stereo not drawn)	-35	81	3	25	29	51	52*	23	-12
COc1ccc(CNCC(C)NCc2ccc(OC)c(OC)c2)cc1OC (stereo not drawn)	-1	2	6	10	15	61*	7	25	-28
S=C(NCCNCc1ccccc1)NC1CCCCC1	-3	·	·	·	-2	·	·	·	·
C=CCn1c(=N)n(CC(O)COc2ccccc2OC)c2ccccc21 (stereo not drawn)	-25	26	·	-4	-3	7	·	·	·
Cc1ccccc1Cn1c(C)nc2ccccc21	-23	75	12	21	32	69*	56*	36*	30*
Cn1c(=O)c2c(nc(SCC(=O)NCc3ccc4c(c3)OCO4)n2Cc2ccc(Cl)cc2)n(C)c1=O	-3	-9	-3	11	-18	62*	27	-7	-25
COc1ccccc1NS(=O)(=O)c1cccc(C(=O)NC2CCN(Cc3ccccc3)CC2)c1	-23	87*	24	32	45	54	57*	27*	-1
CCCCc1ccc(-c2nn[nH]n2)nc1	·	-10	·	-13	·	·	·	·	·
Cc1cc(NC(=O)C2CCN(S(=O)(=O)Cc3ccccc3)CC2)ccc1-n1cnnn1	15	14	11	-4	10	60*	28	12	-36
CC(=O)Nc1ccc(C(=O)N/N=C/c2ccccc2OC(=O)c2ccc(Cl)cc2)cc1	9	32	3	8	4	35	·	·	·
CC(C)C(NS(=O)(=O)c1cccc2nsnc12)C(=O)NC1CCCCC1C (stereo not drawn)	8	-3	0	0	23	58*	28	4	-9
CCOC(=O)c1cnc(Nc2nc3ccccc3o2)nc1CSC(=S)N(CC)CC	-26	37	13	-5	9	69*	32	20	-86
CCC(CO)Oc1cc(NCc2ccc(C(C)(C)C)cc2)c2ncn(C(C)C)c2c1 (stereo not drawn)	-13	65	1	-34	10	58*	48*	18	30*
Nc1cc2[nH]c(=O)c3ccccc3c2cc1Br	·	0	8	-11	·	9	·	·	·
Clc1cccc(Nc2ncnc3ccc(Br)cc23)c1	-30	23	15	0	8	62*	20	2	11
Cc1ccc(C)c(S(=O)(=O)N2CCCOC2CNC(=O)C(=O)NCc2ccccc2)c1 (stereo not drawn)	23	4	7	11	14	·	·	·	·
COc1ccc(CN2CCCCC2C(=O)Nc2ccc(OC)c(OCC(C)C)c2)cc1OC (stereo not drawn)	-9	-3	-11	6	-1	63*	21	29*	-51
CC(C)c1ccc(/C=N/NC(=O)c2ccccn2)cc1	-152	·	-4	30	-116	-34	·	·	·
SMILES	697 NFkB inh	Shn3 inh set2	TRPM1 prom inh	EBV LMP1 NFkB	Jurkat NFkB inh	Gli-Sufu antag	Gli-Sufu confirm	SufuKO cytotox	Wnt3a counter
CCn1cc([N+](=O)[O-])c(C(=O)Nc2c(C)nn(Cc3cccc(F)c3)c2C)n1	-12	-12	2	-8	-16	-8	·	·	·
CCCCCn1c(=N)n(CC(O)COc2ccccc2OC)c2ccccc21 (stereo not drawn)	-11	86*!	6	-5	13	81*!	41	17	-14
Cc1nc(NC2=NCN(Cc3cccnc3)CN2)nc2ccccc12	·	-17	9	-9	·	8	·	·	·
CCc1nc(CN2CCCC(C(=O)c3ccc4c5c(cccc35)CC4)C2)c(C)[nH]1 (stereo not drawn)	-12	74	5	12	7	52	15	6	-44
C/C(=N/NS(=O)(=O)c1ccc(C)c(C)c1)c1ccncc1	-12	7	1	4	-7	-26	·	·	·
Nc1nc2nccc(-c3cccnc3)n2n1	8	-14	5	5	-20	95*	11	12	1
O=C(CNC(=O)c1cccc(F)c1)OCC(=O)N1CCN(C(=O)c2ccco2)CC1	6	-17	-15	-5	-8	-17	·	·	·
Cc1ccc(C)c(N2CCN(c3nc4ccccc4c(=O)n3Cc3ccccc3)CC2)c1	-4	6	1	3	8	55	24	15	-6
CCOC(=O)CNC(=O)CSc1nnc(NC(=O)c2ccc3c(c2)OCO3)s1	20	-20	0	25	17	-21	·	·	·
O=C(Cc1ccccc1F)Nc1nc2ccccc2[nH]1	-32	-10	-18	-2	-23	67*	12	8	-34
O=C(Nc1ccc(C(=O)NC2CCCCC2)cc1)c1cccnc1	-19	17	7	-4	-6	55*	31	3	-7
Cc1ccc(C(=O)OCC(=O)c2cc(C)n(CC3CCCO3)c2C)cc1 (stereo not drawn)	-16	-73	-61	-15	-55	-3	·	·	·

From PubChem
